FBPA coupling cs = inhibits coupling enzyme system, counter-screen for aldolase hits; coupling enzyme system counterscreen, AmpLite Red fluorescence; activity change, negative = inhibition, % at 58.2 µM, hits read low; 0.67% of 290,000 active; AID 2472; in the data active = activity change below about -30%; also: % is scaled to controls: 0 for no effect and ±100 for the full control effect
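Compounds tested against the coupling enzymes alone at 57.5 uM final; readout was AmpLite Red fluorescence (525/598 nm) after 20 min at RT.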
EPAC1 ag = EPAC1 (human) agonism; Potency, µM (series often up to 154 µM), for inactives: top-dose activation, actives largely listed as activators; EPAC1 agonist qHTS, biochemical assay; response scale: 100% = response to 6.5 mM cAMP; 0.073% of 360,000 active; also: potency is read from the fitted curve at half-maximal effect; nearly all actives have a fitted effect of over 60% in size
Target sequence (O95398 whole entry, looked up): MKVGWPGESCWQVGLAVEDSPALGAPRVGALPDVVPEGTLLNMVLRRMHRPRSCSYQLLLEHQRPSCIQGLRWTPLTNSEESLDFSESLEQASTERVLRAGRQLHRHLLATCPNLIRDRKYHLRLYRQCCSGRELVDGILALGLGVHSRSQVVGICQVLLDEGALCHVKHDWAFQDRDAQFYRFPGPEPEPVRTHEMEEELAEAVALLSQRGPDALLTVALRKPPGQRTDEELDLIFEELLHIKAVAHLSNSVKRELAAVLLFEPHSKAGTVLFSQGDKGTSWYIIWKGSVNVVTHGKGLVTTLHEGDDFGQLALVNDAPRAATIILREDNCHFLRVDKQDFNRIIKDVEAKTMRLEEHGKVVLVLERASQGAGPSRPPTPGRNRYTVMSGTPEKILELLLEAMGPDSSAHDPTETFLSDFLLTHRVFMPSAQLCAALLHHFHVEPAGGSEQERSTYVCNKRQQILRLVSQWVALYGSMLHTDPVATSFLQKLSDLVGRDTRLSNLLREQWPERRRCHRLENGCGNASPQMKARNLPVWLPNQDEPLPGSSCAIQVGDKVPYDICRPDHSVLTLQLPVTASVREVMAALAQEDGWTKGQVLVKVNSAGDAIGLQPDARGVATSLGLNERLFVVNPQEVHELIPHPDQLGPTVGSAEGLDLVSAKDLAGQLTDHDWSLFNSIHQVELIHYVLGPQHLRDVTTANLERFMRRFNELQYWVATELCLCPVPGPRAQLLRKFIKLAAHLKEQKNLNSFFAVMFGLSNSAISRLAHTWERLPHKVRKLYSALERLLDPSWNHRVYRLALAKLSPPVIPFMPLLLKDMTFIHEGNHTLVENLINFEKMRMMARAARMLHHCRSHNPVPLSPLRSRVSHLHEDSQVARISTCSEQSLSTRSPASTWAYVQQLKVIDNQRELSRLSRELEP
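Read-out is the fluorescence drop as BODIPY-GDP leaves Rap1B (480 nm excitation, 540 nm emission), recorded every 5 minutes over 30 minutes. Reactions held 100 nM EPAC1, 250 nM Rap1B–BODIPY-GDP and 50 uM GDP, with 6.5 mM cAMP setting full activation.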
EPAC1 antag = blocks human EPAC1 exchange factor; O95398; EPAC1 GEF assay, Rap1b-BODIPY-GDP exchange fluorescence; Potency, µM (series often up to 115 µM), without a hit: at the top dose activity change, negative = inhibition, hits mostly inhibitors; 0.14% of 360,000 active; AID 720709;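 also: potency is read from the fitted curve at half-maximal effect; plate controls were vehicle for no effect and positive control for full effect; nearly all actives have a fitted effect of over 50% in size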
USP1 inh = blocks the human USP1/UAF1 deubiquitinase complex | 0.23% of 390,000 active | O94782 | recombinant USP1/UAF1, Ub-Rhodamine cleavage fluorescence | Potency, µM (highest dose often 57.1 µM), without a hit: at the highest dose activity change, negative = inhibition, hits mostly inhibitors | AID 743255; also: potency is read from the fitted curve at half-maximal effect; % is scaled to controls: 0 for no effect and ±100 for the full control effect; nearly all actives have a fitted effect of over 60% in size
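In this screen, compounds sit with the deubiquitinase complex (1nM) for 15 min at room temperature before Ub-Rho is added at 150nM final. Fluorescence rise is then followed for 6 reads every 60 seconds.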
EPAC2 antagonist = blocks human EPAC2 exchange factor. 0.18% of 360,000 active. Potency, µM (titrated, usually from 114 µM), inactives show top-dose activity, negative = inhibition, usual class: inhibitors. Q8WZA2. EPAC2 GEF exchange of Rap1B-BODIPY-GDP, fluorescence; also: potency is read from the fitted curve at half-maximal effect; % is scaled to controls: 0 for no effect and ±100 for the full control effect; nearly all actives have a fitted effect of over 45% in size
EPAC2 agonist = EPAC2 (human) agonism | 0.079% of 360,000 active | Q8WZA2 | Potency, µM (doses to about 154 µM), for inactives: top-dose activation, hits mostly activators | AID 720711 | EPAC2 activation, biochemical qHTS; response scale: 100% = 6.5 mM cAMP response; also: potency is read from the fitted curve at half-maximal effect; nearly all actives have a fitted effect of over 50% in size
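EPAC2 (100 nM) mixed with Rap1B loaded with BODIPY-GDP (250 nM) plus 50 uM unlabeled GDP; compounds pinned in, 5 min RT, then read every 5 min for 30 min (ex 480, em 540 nm). Normalized to cAMP control.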
* hit, by the source's call; i = inactive; ? = inconclusive; . = no result given; ! = not confirmed by another sample. Hits are enriched below; roughly 0.87% of the tested compounds scored in any of these assays. Unless noted, calls follow the shape of the dose curve; as a rule, active = well fitted curve in the direction sought with a large enough effect; inconclusive = small, poorly fitted or top-dose-only effect, or another doubt; inactive = no such curve, though single readings can be large; an effect the other way counts as inactive or inconclusive.

SMILES | FBPA coupling cs | EPAC1 ag | EPAC1 antag | USP1 inh | EPAC2 antagonist | EPAC2 agonist
COc1ccc(NC(=S)Nc2ccc3nsnc3c2)cc1 | -41* | 12% | ? | 5.6µM* | ? | 24%
Cc1onc(-c2ccccc2Cl)c1C(=O)c1ccccc1 | 1 | 11% | -12% | -15% | ? | 16%
O=C1/C(=C/c2cccc(F)c2)SC(=S)N1NS(=O)(=O)c1ccccc1 | 8 | -13% | 40µM* | -16% | 18µM* | -5%
O=C(O)CSc1cc(NS(=O)(=O)c2ccc(Cl)cc2)c2ccccc2c1O | -53* | 28% | ? | 25µM* | 79µM* | ?
Cc1ccccc1C(=O)NCCCNC(=O)c1ccco1 | 1 | -6% | 4% | -15% | 0% | 0%
Cc1ccc(C(=O)Oc2cc(C)[nH]c(=O)c2[N+](=O)[O-])cc1 | 0 | -3% | 6% | -15% | 20% | 3%
CCN(CC)c1nc(N)nc(NS(=O)(=O)c2ccc(Cl)cc2)n1 | -33* | -3% | 2% | -11% | -12% | 4%
CC(=O)C1=C(C)OC2(O)c3ccccc3C(=O)C12O (stereo not given) | -15 | 4% | 79µM* | 8.9µM* | -24% | 21%
COC1(NC(=O)c2ccccc2)C(C)=CC(=O)C=C1C | -5 | 4% | 13% | -17% | 10% | 2%
Cn1nc(-c2ccc(Cl)cc2)nc2c(=O)n(C)c(=O)nc1-2 | -76* | . | . | . | . | .
COc1ccc2c(CC(=O)N[C@@H](Cc3c[nH]c4ccccc34)C(=O)O)cc(=O)oc2c1 | 0 | -7% | -4% | -8% | 0% | 0%
COc1cc2c(cc1OC)-c1c(OC)c(OC)cc3ccnc(c13)C2=O | -34*! | -17% | -4% | -33% | 4% | 2%
O=C(COC(=O)c1ccc(Br)o1)Nc1ccc(F)cc1[N+](=O)[O-] | . | 2% | -4% | -22% | 7% | 11%
CS(=O)(=O)C1=NSC2=NC(=O)/C(=C\c3cccn3-c3ccc(Cl)cc3)C(=N)N21 | 18 | 9% | 35µM* | -4% | -17% | -8%
CCCN(CC(=O)Nc1ccccc1C)C(=O)c1oc2ccc(OCC)cc2c1C | . | 126µM* | -16% | -18% | -3% | -11%
Cc1ccc(/C=C2\Oc3c(ccc(O)c3CN3CCN(CCO)CC3)C2=O)cc1 | -1 | 17% | 16% | ? | -15% | 4%
CC(c1ccccc1)N1CCn2c(nc3cc(NC(=O)NC4CCCCC4)ccc32)C1 (stereo not given) | -46* | 8% | 4% | -6% | -3% | -3%
Cc1cccc(OCC(=O)Nc2ccccc2N2CCCCC2)c1C | . | -4% | -1% | -24% | -1% | 11%
O=C1Nc2ccccc2C1Cc1ccc(Br)cc1 (stereo not given) | . | . | . | -1% | . | .
Cc1cc2nc(-c3ccc(Cl)cc3)c(Cc3cccc(Cl)c3)n2c(C)c1Br | . | -3% | -17% | . | -19% | -5%
Cn1cccc1C1C(C#N)=C(N)OC2=C1C(=O)CCC2 (stereo not given) | -34* | 8% | -22% | -15% | 9% | 7%
COc1cc(C2C(C(=O)N3CCOCC3)=C(C)NC3=C2C(=O)CCC3)ccc1OC(C)=O (stereo not given) | -33* | 3% | -1% | -17% | -1% | 8%
Cc1cccc(C)c1OCC(=O)Nc1ccccc1N1CCCCC1 | . | -2% | 1% | -18% | 10µM* | 7%
COc1cc2c(C#N)c(N3CCCC3)nc(N)c2c(N)n1 | -31* | -4% | ? | 7.9µM* | -18% | 26%
CC1CCN(Cc2c(O)ccc3c2O/C(=C\c2ccco2)C3=O)CC1 | -7 | 17% | -14% | 32µM* | 25% | -34%
CC(C)OC(=O)c1c2c(n3ccccc13)C(=O)c1ccccc1C2=O | -12 | -4% | -10% | 28µM* | -10% | 5%
O=C(COc1ccccc1[N+](=O)[O-])Nc1cccc(C(=O)Nc2ccccc2C(=O)O)c1 | . | -5% | 71µM* | -25% | -8% | 2%
CCOc1ccccc1-c1c2cc(O)c(=O)cc-2oc2cc(O)c(O)cc12 | -62* | 31% | ? | ? | i | -360%
